Screening data deposited in PubChem BioAssay by National Center for Advancing Translational Sciences (NCATS).
USP2a inh: qHTS Assay for Inhibitors of Ubiquitin-specific Protease USP2a Using CHOP2 as the Reporter; USP2 core, Ub-CHOP2 coupled fluorogenic reporter, 485/531; Potency, µM (titrated, usually from 38.3 µM), for inactives: at the top dose activity change, negative = inhibition, most hits filed as inhibitors; actives 0.01% (n = 330,000); AID 463254, 2010;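 note: plate controls were DMSO wells for no effect and full inhibition by NEM control for full effect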
Target sequence (O75604 whole entry, looked up): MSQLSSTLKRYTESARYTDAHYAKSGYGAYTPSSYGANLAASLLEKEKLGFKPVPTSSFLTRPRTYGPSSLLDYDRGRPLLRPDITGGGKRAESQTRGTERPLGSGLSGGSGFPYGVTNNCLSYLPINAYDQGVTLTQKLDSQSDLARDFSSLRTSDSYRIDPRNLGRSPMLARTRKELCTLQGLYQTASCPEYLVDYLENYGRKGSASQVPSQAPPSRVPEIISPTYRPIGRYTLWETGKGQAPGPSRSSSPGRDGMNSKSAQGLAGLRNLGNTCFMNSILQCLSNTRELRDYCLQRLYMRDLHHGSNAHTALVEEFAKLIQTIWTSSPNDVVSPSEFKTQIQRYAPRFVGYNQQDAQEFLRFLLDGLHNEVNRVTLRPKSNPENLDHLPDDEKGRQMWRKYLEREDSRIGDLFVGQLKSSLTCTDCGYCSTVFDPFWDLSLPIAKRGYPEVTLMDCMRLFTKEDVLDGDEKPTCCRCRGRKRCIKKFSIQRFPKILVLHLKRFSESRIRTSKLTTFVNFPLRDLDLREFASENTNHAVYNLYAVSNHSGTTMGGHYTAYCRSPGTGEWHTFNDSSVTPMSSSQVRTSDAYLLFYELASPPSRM
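USP2 core (10nM final) preincubated 30min RT with compound in 20mM Tris-HCl pH 8.0, 2mM CaCl2, 2mM beta-mercaptoethanol, 0.05% CHAPS; 25nM Ub-CHOP2 plus 25nM reporter substrate added, fluorescence (Ex485/Em531) read after 60min.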
TrxR1 inh: qHTS Assay for Inhibitors of Mammalian Selenoprotein Thioredoxin Reductase 1 (TrxR1): qHTS | actives 1% (n = 390,000) | Potency, µM (titrated, usually from 114 µM), without a hit: at the highest dose activity change, negative = inhibition, most hits filed as inhibitors | recombinant rTrxR1, NADPH fluorescence consumption, selenite substrate; note: nearly all actives have a fitted effect of over 65% in size
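Rat TrxR1 (90 nM in the dispensed reagent) was pre-reduced with 400 uM NADPH for 5 min at room temperature, then incubated with compound for 15 min. After 400 uM selenite was added, NADPH fluorescence (Ex 340/Em 450 nm) was followed for 8 min.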
TrxR1 substrate: qHTS Assay for Substrates of Mammalian Selenoprotein Thioredoxin Reductase 1 (TrxR1): qHTS. Thioredoxin reductase 1, cytoplasmic (Rattus norvegicus), O89049. purified TrxR1 substrate turnover, NADPH consumption readout. Potency, µM (highest dose often 114 µM), for inactives: at the highest dose activity change, negative = substrate turnover. actives 0.01% (n = 390,000); note: nearly all actives have a fitted effect of over 50% in size
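Rat TrxR1, dispensed at 90 nM, was prereduced with 400 uM NADPH (final) for 5 min at ~22 deg C, then incubated with compound 15 min before 400 uM selenite. A first-read NADPH fluorescence drop versus no-compound background flagged substrates.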
RGS4 inh: Inhibitors of Regulator of G Protein Signaling (RGS) 4: qHTS; Transcreener GDP fluorescence polarization, RGS4-accelerated GTP hydrolysis; AID 504845, 2011; Potency, µM (titrated, usually from 114 µM), inactives show at the top dose activity change, negative = inhibition, usual class: inhibitors; actives 0.039% (n = 390,000); note: nearly all actives have a fitted effect of over 75% in size
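MLSMR compounds (23 nl, pin-transferred) preincubated 10 min at room temperature with a 500nM (2x) first reagent, then RGS4 at 900nM (2x) plus Transcreener GDP mix added; fluorescence polarization (620/688 nm) read before and after 90 min at 30 °C.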
Eya2 phos inh: qHTS Assay for Inhibitors of the Phosphatase Activity of Eya2; Protein phosphatase EYA2 (Homo sapiens), O00167; recombinant Eya2, OMFP fluorescence dephosphorylation (OMFP is methylfluorescein phosphate); Potency, µM (series often up to 76.9 µM), without a hit: at the top dose activity, negative = inhibition, most hits filed as inhibitors; actives 0.006% (n = 330,000); AID 488837, 2010
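Eya2 protein (added as 0.2 uM solution) was preincubated with compound for 10 min at ambient temperature in 50 mM HEPES pH 7.5, 50 mM NaCl, 5 uM MgCl2, 0.05% BSA, 1 mM DTT. OMFP (added at 50 uM) then reacted 10 min; fluorescence read at 485/525 nm.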
GALK inhibitor: qHTS Assay for Inhibitors of Human Galactokinase (GALK) | Purified GALK, Kinase-Glo residual ATP luminescence | AID 1868, 2009 | actives 0.007% (n = 270,000) | Potency, µM (doses to about 57.5 µM), without a hit: top-dose activity change, negative = inhibition, actives largely listed as inhibitors | P51570
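Luminescence from leftover ATP (Ultra-Glo luciferase/luciferin) served as read-out after a 1 h room-temperature reaction of 5 nM GALK with 35 uM ATP and 100 uM galactose.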
* = called active by the depositor; i = inactive; u = inconclusive; x = no result shown; ! = repeats disagree; [ ] = another dose, or the depositor's remark. Hits are enriched below; roughly 1% of the tested compounds scored in any of these assays. Calls come from the whole dose curve; as a rule, active = well fitted curve in the direction sought with a large enough effect; inconclusive = small, poorly fitted or top-dose-only effect, or another doubt; inactive = no such curve, though single readings can be large; an effect the other way counts as inactive or inconclusive. Unless noted, % is set by controls: 0 for no effect and ±100 for the full control effect; potency is the fitted concentration of half-maximal effect.

SMILES | USP2a inh | TrxR1 inh | TrxR1 substrate | RGS4 inh | Eya2 phos inh | GALK inhibitor
COc1ccc(OC)c(C2=NOC(C(=O)NCc3ccco3)C2)c1 (stereo not drawn) | -1% | 28µM* | 4% | -13% | 5% | 2%
Cc1ccc(S(=O)(=O)N2CCN(c3nc(CN4CCCC4)nc4sc(C)c(C)c34)CC2)cc1 | 1% | 3% | 1% | 0% | -8% | x
CC1CC=CC2C1C(=O)N(Cc1ccccc1)C2c1ccc(F)c(Br)c1 (stereo not drawn) | x | -13% | -3% | -26% | x | x
COc1cc(OC)c(/C=C/c2ccc3ccccc3[n+]2[O-])c(OC)c1 | x | 1% | -1% | x | x | x
C/C=C/C=C\C(=O)Nc1cccc(C2=NOC3(C2)C[C@H](C(N)=O)N(C(=O)/C=C/C)C3)c1 (stereo partly drawn) | -9% | 14µM* | 8% | u | 11% | -1%
Clc1cccc(CNc2ncnc3nc[nH]c23)c1 | x | 21% | 1% | x | x | x
CCOc1ccc(C2/C(=C(\O)c3ccc4c(c3)OCCO4)C(=O)C(=O)N2CCCN2CCOCC2)cc1 (stereo not drawn) | 1% | u | -13% | 17%[11.4 µM] | 2% | 6%
CCCCC/C=C\C/C=C\C/C=C\C/C=C\CCCC(=O)O | 0% | x | x | i | 4% | x
COc1ccc(C=C(C(C)=O)C(C)=O)cc1OC | 3% | 45µM* | -17% | -18%[56.9 µM] | -13% | 1%
CCc1ccc(NC(=O)c2ccc(F)c(S(=O)(=O)NCCc3ccc(OC)c(OC)c3)c2)cc1 | x | -19%[57.1 µM] | -9%[57.1 µM] | 12% | x | x
Cc1ccc(Cn2c(C(C)Nc3nc(-c4ccc(Cl)c([N+](=O)[O-])c4)cs3)nc3cc(C(F)(F)F)ccc32)cc1 (stereo not drawn) | x | 12% | 1% | -22% | x | x
CCOC(=O)c1c(NC(=O)c2nc(S(C)(=O)=O)ncc2Cl)sc(C(C)=O)c1C | x | 1.4µM* | 4% | -33% | x | x
COc1ccc(C=NNC(=O)CCCCC(=O)NN=Cc2ccc(OC)cc2)cc1 | x | 2% | -1% | -15% | x | x
CCN1CCN(c2cc(=O)n(C3CCCCC3)c(=O)[nH]2)CC1 | -2% | -1%[57.1 µM] | 10%[57.1 µM] | -30% | 11% | 1%
O=C(NP(=O)(N1CCOCC1)N1CCOCC1)C1=C(N2CCOCC2)/C(=C\c2ccccc2)CC1 | 3% | 14µM* | 41% | u | 7% | -1%
Cc1ccc2cc(CN(Cc3ccco3)S(=O)(=O)c3c(C)ccc4nsnc34)c(=O)[nH]c2c1 | -1% | 13µM* | -4% | -1% | 13% | -4%
Cc1ccc(S(=O)(=O)CNC(=S)c2ccc3ccccc3c2)cc1 | 0% | 40µM* | -16% | -3% | -23% | -2%
NC(=O)c1c(N)sc2c1CCC2 | 1% | 50µM* | -6% | u | 10% | 2%
CC(C)CS(=O)(=O)c1oc(-c2ccc(F)cc2)nc1S(=O)(=O)c1ccccc1 | x | 0.32µM* | 4% | -32% | x | x
CCCCC(=O)/C=C/n1c(=S)oc2ccccc21 | 4% | 2.2µM* | -5% | -48% | 3% | 1%
O=C(C[n+]1ccccc1Br)c1ccc(-c2ccccc2)cc1 | x | u | 6% | x | x | x
CC[N+]1(CC(=O)c2ccc(Cl)cc2)CCCCC1 | x | 23% | 7% | x | x | x
CC(=O)N(c1ccccc1)C1CCCC1 | 0% | -18% | -14% | 20% | -2% | 1%
O/N=C\c1ccc(-c2ccccc2)o1 | 0% | -22% | -14% | 1% | -5% | 2%
CN1CCc2nc(SCC(=O)Nc3ccc(OC(F)(F)F)cc3)c(C#N)c(-c3cccs3)c2C1 | 2% | 10µM* | 3% | u | 10% | 1%
SMILES | USP2a inh | TrxR1 inh | TrxR1 substrate | RGS4 inh | Eya2 phos inh | GALK inhibitor
COc1ccc2[nH]c(=O)c(CN(Cc3nnnn3Cc3ccco3)C3CCCCC3)cc2c1 | -17% | 18µM* | 1% | u | 17% | -4%
Cc1ccc(S(=O)(=O)c2c(N)n(Cc3ccco3)c3nc4ccccc4nc23)cc1C | 23% | 11µM* | 71% | -44% | -3% | -1%
O=C(N/N=C/c1cccs1)c1cccc2cc[nH]c12 | 2% | -1% | -7% | -20% | 25µM* | -2%
CC[Si](CC)(CC)O[C@H]([C@@H](C)COCOC)[C@@H](C)COCc1ccc(OC)cc1 | x | 11% | 3% | 3% | x | x
O=C(CCN1CCc2ccccc2CC1)c1ccc2c(c1)OCCO2 | -1% | 0.32µM* | 3% | u | -1% | 2%
Cc1cccc(CSc2nc3c(c(-c4cccs4)c2C#N)CN(C)CC3)c1 | 6% | u | -5% | -28% | -7% | 1%
C#CCOCCOCCOCCNc1nc(N2CCN(C(=O)CCCCCCCCCCNC(=O)[C@H](CCCN=C(N)N)n3cc(C[C@@H](C)CC)nn3)CC2)nc(N2CCN(C(=O)CCCCCCCCCCNC(=O)[C@@H]([C@H](C)CC)n3cc(CCCCCN)nn3)CC2)n1 | 10µM* | x | x | x | u | x
Cc1oc(-c2ccccc2F)nc1CS(=O)CC(=O)NCc1cccs1 (stereo not drawn) | 0% | u | 5%[57.1 µM] | -8% | 4% | -2%
CCCCCCC[n+]1c(/C=C/c2ccc(N(C)C)cc2)sc2ccccc21 | x | -25% | 1% | x | x | x
CC(=O)N/C(=C/c1ccccc1)c1ccncc1 | x | -15% | 10% | x | x | x
CCOc1cc(/C=C(\C#N)C(=O)Nc2ccccn2)ccc1O | 2% | 25µM* | -1% | 5% | -1% | -3%
Cc1cc(NC(=O)CSc2nc(Cc3ccc(O)cc3)c(C)[nH]2)no1 | 3% | 16µM* | 6%[57.1 µM] | -3%[56.9 µM] | 7% | 7%
Cc1[nH]c2ccccc2c1C(=O)CN1CCC(C)CC1 | -2% | 35µM* | -4% | 1%[11.4 µM] | -4% | -1%
CC(=O)NC(=O)NC1OC(=O)C(Cl)=C1Cl (stereo not drawn) | -1% | 1.6µM* | -2% | -18%[56.9 µM] | -1% | 7%
Cc1cc(C)c(S(=O)(=O)NCCS(=O)(=O)N2CCN(c3ccccc3)CC2)c(C)c1 | x | 25%[57.1 µM] | 1%[57.1 µM] | -20% | x | x
O=C(CCl)N(Cc1ccccc1)c1ccccc1 | 13% | u | 1% | 0%[11.4 µM] | -2% | -2%
Cc1[nH]c2ccccc2c1C(=O)COC(=O)c1ccccc1SCC(=O)N1CCCC1 | x | -14% | -8%[0.0914 µM] | x | x | x
CCN(CC)CCN1C(=O)C(=O)/C(=C(/O)c2ccc3c(c2)CC(C)O3)C1c1ccc(OC)cc1 (stereo not drawn) | 0% | 45µM* | -18% | 21% | -5% | -3%
CCN1C(=NCc2cccc(C(F)(F)F)c2)N[C@@H](c2cccc(C(F)(F)F)c2)C(C(=O)OC)=C1C | x | -2% | -11% | x | x | x
CC(=O)Oc1oc(-c2ccccc2)nc1C=Nc1ccccc1 | -1% | 40µM* | -13% | -19% | -1% | -1%
